Data published in the supplement of paper PMC4466140.

target: AgAbp1; assay: SPOT peptide array binding signal intensity (averaged, normalized) (arbitrary units (background-subtracted, floor 0; scale differs between SH3 domains)); higher = stronger binding of the SH3 domain to the peptide
Method in brief: (§1)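 GST-SH3 fusions from four yeast species, purified on glutathione Sepharose, were incubated at 10 μg/ml overnight at 4°C on membranes of synthetic 15-mer peptides in which cysteines were replaced with serines. Binding signal is the normalized, background-subtracted spot intensity averaged over replicates, in domain-specific arbitrary units.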

Binder | SPOT peptide array binding signal intensity
APERAVPILPPRNNV | 7.5

target: AgBbc1; assay: as above
Method in brief: as §1

Binder | SPOT peptide array binding signal intensity
APERAVPILPPRNNV | 160

target: AgBem1-D1; assay: as above
Method in brief: as §1

Binder | SPOT peptide array binding signal intensity
APERAVPILPPRNNV | 47.5

target: AgBzz1-D1; assay: as above
Method in brief: as §1

Binder | SPOT peptide array binding signal intensity
APERAVPILPPRNNV | 84.5

target: AgBzz1-D2; assay: as above
Method in brief: as §1

Binder | SPOT peptide array binding signal intensity
APERAVPILPPRNNV | 10.5

target: AgCyk3; assay: as above
Method in brief: as §1

Binder | SPOT peptide array binding signal intensity
APERAVPILPPRNNV | 9

target: AgFus1; assay: as above
Method in brief: as §1

Binder | SPOT peptide array binding signal intensity
APERAVPILPPRNNV | ≤ 0

target: AgHof1; assay: as above
Method in brief: as §1

Binder | SPOT peptide array binding signal intensity
APERAVPILPPRNNV | 11.5

target: AgHse1; assay: as above
Method in brief: as §1

Binder | SPOT peptide array binding signal intensity
APERAVPILPPRNNV | 24.5

target: AgLsb1; assay: as above
Method in brief: as §1

Binder | SPOT peptide array binding signal intensity
APERAVPILPPRNNV | 109

target: AgLsb4; assay: as above
Method in brief: as §1

Binder | SPOT peptide array binding signal intensity
APERAVPILPPRNNV | 2180

target: AgMyo5; assay: as above
Method in brief: as §1

Binder | SPOT peptide array binding signal intensity
APERAVPILPPRNNV | ≤ 0

target: AgNbp2; assay: as above
Method in brief: as §1

Binder | SPOT peptide array binding signal intensity
APERAVPILPPRNNV | ≤ 0

target: AgRvs167; assay: as above
Method in brief: as §1

Binder | SPOT peptide array binding signal intensity
APERAVPILPPRNNV | 87.8

target: AgSho1; assay: as above
Method in brief: as §1

Binder | SPOT peptide array binding signal intensity
APERAVPILPPRNNV | ≤ 0

target: AgSla1-D1-D2; assay: as above
Method in brief: as §1

Binder | SPOT peptide array binding signal intensity
APERAVPILPPRNNV | ≤ 0

target: AgSla1-D3; assay: as above
Method in brief: as §1

Binder | SPOT peptide array binding signal intensity
APERAVPILPPRNNV | 0.5

target: CaAbp1-D1; assay: as above
Method in brief: as §1

Binder | SPOT peptide array binding signal intensity
APERAVPILPPRNNV | 11

target: CaAbp1-D2; assay: as above
Method in brief: as §1

Binder | SPOT peptide array binding signal intensity
APERAVPILPPRNNV | 14

target: CaBbc1; assay: as above
Method in brief: as §1

Binder | SPOT peptide array binding signal intensity
APERAVPILPPRNNV | 418

target: CaBem1-D1; assay: as above
Method in brief: as §1

Binder | SPOT peptide array binding signal intensity
APERAVPILPPRNNV | 2

target: CaBzz1-D1; assay: as above
Method in brief: as §1

Binder | SPOT peptide array binding signal intensity
APERAVPILPPRNNV | ≤ 0

target: CaBzz1-D2; assay: as above
Method in brief: as §1

Binder | SPOT peptide array binding signal intensity
APERAVPILPPRNNV | 28.5

target: CaCyk3; assay: as above
Method in brief: as §1

Binder | SPOT peptide array binding signal intensity
APERAVPILPPRNNV | 42.5

target: CaFus1; assay: as above
Method in brief: as §1

Binder | SPOT peptide array binding signal intensity
APERAVPILPPRNNV | 24

target: CaHof1; assay: as above
Method in brief: as §1

Binder | SPOT peptide array binding signal intensity
APERAVPILPPRNNV | 3.5

target: CaHse1; assay: as above
Method in brief: as §1

Binder | SPOT peptide array binding signal intensity
APERAVPILPPRNNV | 7.25

target: CaLsb1; assay: as above
Method in brief: as §1

Binder | SPOT peptide array binding signal intensity
APERAVPILPPRNNV | ≤ 0

target: CaLsb4; assay: as above
Method in brief: as §1

Binder | SPOT peptide array binding signal intensity
APERAVPILPPRNNV | 2970

target: CaMyo5; assay: as above
Method in brief: as §1

Binder | SPOT peptide array binding signal intensity
APERAVPILPPRNNV | ≤ 0

target: CaNbp2; assay: as above
Method in brief: as §1

Binder | SPOT peptide array binding signal intensity
APERAVPILPPRNNV | 25

target: CaRvs167; assay: as above
Method in brief: as §1

Binder | SPOT peptide array binding signal intensity
APERAVPILPPRNNV | 414

target: CaRvs167-3; assay: as above
Method in brief: as §1

Binder | SPOT peptide array binding signal intensity
APERAVPILPPRNNV | ≤ 0

target: CaSho1; assay: as above
Method in brief: as §1

Binder | SPOT peptide array binding signal intensity
APERAVPILPPRNNV | 4

target: CaSla1-D1-D2; assay: as above
Method in brief: as §1

Binder | SPOT peptide array binding signal intensity
APERAVPILPPRNNV | 1

target: CaSla1-D3; assay: as above
Method in brief: as §1

Binder | SPOT peptide array binding signal intensity
APERAVPILPPRNNV | ≤ 0

target: ScAbp1; assay: as above
Method in brief: as §1

Binder | SPOT peptide array binding signal intensity
APERAVPILPPRNNV | 1.5

target: ScBbc1; assay: as above
Method in brief: as §1

Binder | SPOT peptide array binding signal intensity
APERAVPILPPRNNV | 4.25

target: ScBem1-D1; assay: as above
Method in brief: as §1

Binder | SPOT peptide array binding signal intensity
APERAVPILPPRNNV | ≤ 0

target: ScBzz1-D1; assay: as above
Method in brief: as §1

Binder | SPOT peptide array binding signal intensity
APERAVPILPPRNNV | 2.5

target: ScBzz1-D2; assay: as above
Method in brief: as §1

Binder | SPOT peptide array binding signal intensity
APERAVPILPPRNNV | ≤ 0

target: ScCyk3; assay: as above
Method in brief: as §1

Binder | SPOT peptide array binding signal intensity
APERAVPILPPRNNV | 5

target: ScFus1; assay: as above
Method in brief: as §1

Binder | SPOT peptide array binding signal intensity
APERAVPILPPRNNV | ≤ 0

target: ScHof1; assay: as above
Method in brief: as §1

Binder | SPOT peptide array binding signal intensity
APERAVPILPPRNNV | 32.5

target: ScHse1; assay: as above
Method in brief: as §1

Binder | SPOT peptide array binding signal intensity
APERAVPILPPRNNV | ≤ 0

target: ScLsb1; assay: as above
Method in brief: as §1

Binder | SPOT peptide array binding signal intensity
APERAVPILPPRNNV | 80.2

target: ScLsb2; assay: as above
Method in brief: as §1

Binder | SPOT peptide array binding signal intensity
APERAVPILPPRNNV | 18

target: ScLsb3; assay: as above
Method in brief: as §1

Binder | SPOT peptide array binding signal intensity
APERAVPILPPRNNV | 4520

target: ScLsb4; assay: as above
Method in brief: as §1

Binder | SPOT peptide array binding signal intensity
APERAVPILPPRNNV | 1710

target: ScMyo3; assay: as above
Method in brief: as §1

Binder | SPOT peptide array binding signal intensity
APERAVPILPPRNNV | 33.5

target: ScMyo5; assay: as above
Method in brief: as §1

Binder | SPOT peptide array binding signal intensity
APERAVPILPPRNNV | 2.75

target: ScNbp2; assay: as above
Method in brief: as §1

Binder | SPOT peptide array binding signal intensity
APERAVPILPPRNNV | 6

target: ScPex13; assay: as above
Method in brief: as §1

Binder | SPOT peptide array binding signal intensity
APERAVPILPPRNNV | 789

target: ScRvs167; assay: as above
Method in brief: as §1

Binder | SPOT peptide array binding signal intensity
APERAVPILPPRNNV | 966

target: ScSho1; assay: as above
Method in brief: as §1

Binder | SPOT peptide array binding signal intensity
APERAVPILPPRNNV | 91.5

target: ScSla1-D1-D2; assay: as above
Method in brief: as §1

Binder | SPOT peptide array binding signal intensity
APERAVPILPPRNNV | 34.5

target: ScSla1-D3; assay: as above
Method in brief: as §1

Binder | SPOT peptide array binding signal intensity
APERAVPILPPRNNV | 1

target: SpAbp1-D1; assay: as above
Method in brief: as §1

Binder | SPOT peptide array binding signal intensity
APERAVPILPPRNNV | 5.5

target: SpBbc1; assay: as above
Method in brief: as §1

Binder | SPOT peptide array binding signal intensity
APERAVPILPPRNNV | 0.5

target: SpBzz1-D1; assay: as above
Method in brief: as §1

Binder | SPOT peptide array binding signal intensity
APERAVPILPPRNNV | 81

target: SpBzz1-D2; assay: as above
Method in brief: as §1

Binder | SPOT peptide array binding signal intensity
APERAVPILPPRNNV | ≤ 0

target: SpCyk3; assay: as above
Method in brief: as §1

Binder | SPOT peptide array binding signal intensity
APERAVPILPPRNNV | 13

target: SpHof1; assay: as above
Method in brief: as §1

Binder | SPOT peptide array binding signal intensity
APERAVPILPPRNNV | 3

target: SpHof1-2; assay: as above
Method in brief: as §1

Binder | SPOT peptide array binding signal intensity
APERAVPILPPRNNV | 8

target: SpHof1-3; assay: as above
Method in brief: as §1

Binder | SPOT peptide array binding signal intensity
APERAVPILPPRNNV | 20.8

target: SpHse1; assay: as above
Method in brief: as §1

Binder | SPOT peptide array binding signal intensity
APERAVPILPPRNNV | 2.5

target: SpLsb1; assay: as above
Method in brief: as §1

Binder | SPOT peptide array binding signal intensity
APERAVPILPPRNNV | 83.8

target: SpLsb4; assay: as above
Method in brief: as §1

Binder | SPOT peptide array binding signal intensity
APERAVPILPPRNNV | 3550

target: SpMyo1; assay: as above
Method in brief: as §1

Binder | SPOT peptide array binding signal intensity
APERAVPILPPRNNV | 926

target: SpNbp2; assay: as above
Method in brief: as §1

Binder | SPOT peptide array binding signal intensity
APERAVPILPPRNNV | ≤ 0

target: SpPex13; assay: as above
Method in brief: as §1

Binder | SPOT peptide array binding signal intensity
APERAVPILPPRNNV | 2

target: SpRvs167; assay: as above
Method in brief: as §1

Binder | SPOT peptide array binding signal intensity
APERAVPILPPRNNV | 1250

target: SpSla1-D1-D2; assay: as above
Method in brief: as §1

Binder | SPOT peptide array binding signal intensity
APERAVPILPPRNNV | ≤ 0

target: SpSla1-D3; assay: as above
Method in brief: as §1

Binder | SPOT peptide array binding signal intensity
APERAVPILPPRNNV | ≤ 0
